# According to PMC5540273 (PLoS ONE, 2017):
# Key:
# Conditions in all cases: concentration: 1 μM, replicates: in singlicate; n = 1
# PRKD3 = tested on: PRKD3
# PRKG1 = tested on: PRKG1
# PRKG2 = tested on: PRKG2
# PRKR = tested on: T1, PRKR
# T1 construct: gene EIF2AK2
# PRKX = tested on: PRKX
# PRP4 = tested on: PRP4
# PYK2 = tested on: T2, PYK2
# T2 construct: gene PTK2B
# QSK = tested on: QSK
# RAF1 = tested on: RAF1
# RET = tested on: RET
# 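Also: KINOMEscan kinase panel screen.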
SMILES,%Inh (PRKD3) [%],%Inh (PRKG1) [%],%Inh (PRKG2) [%],%Inh (PRKR) [%],%Inh (PRKX) [%],%Inh (PRP4) [%],%Inh (PYK2) [%],%Inh (QSK) [%],%Inh (RAF1) [%],%Inh (RET) [%]
CN(C)CCOc1ccc(-c2cc(-c3ccc(Cl)c(O)c3)c(-c3ccncc3)[nH]2)cc1.Cl.Cl [SB-684387],15,11,80,11,17,15,0,3,88,60
CC(C)c1nc(-c2ccc(F)c(NS(=O)(=O)c3c(F)cccc3F)c2)c(-c2ccnc(Nc3ccc(N4CCOCC4)nc3)n2)s1 [GSK1804250],100,1,1,35,23,2,50,32,95.3,89
Cc1ccc(C)c(NC(=O)Nc2ccc(C)c(-c3ccc(C(=O)Nc4ccncc4)cc3)c2)c1 [GSK1398473],38,31,0,14,20,0,0,8,89,23
CN(C)CCNS(=O)(=O)c1ccc(-c2ccnc3[nH]ccc23)cc1 [GSK977620],11,95.4,97.4,0,68,0,20,8,1,2
Cl.Cl.NCC(NC(=O)c1cc(-c2cccnc2)c(-c2ccnc3[nH]ccc23)s1)c1ccccc1 (centres unmarked) [GSK1323434],34,45,68,0,56,29,10,13,12,28
O=C(O)C(F)(F)F.O=c1[nH]ccc2nc(N[C@@H]3CCNC3)nc(Nc3ccc4c(c3)S(=O)(=O)CC4)c12 [GSK2181306],100,56,93.6,91.1,89,67,99.4,31,0,97.5
Nc1ncc(-c2ccc3nccc(-c4ccncc4)c3c2)cc1S(=O)(=O)N1CCCCC1 [GSK1693850],23,7,0,3,27,0,28,1,18,13
CN(c1ccc(NC(=O)N2CCN(CCCN3CCOCC3)CC2)cc1)c1ccnc(Nc2ccc(CS(C)(=O)=O)cc2)n1.Cl [GW830899],0,0,100,0,63,0,16,0,28,6
c1ccc(Oc2ccc(Nc3ccnc4cc(-c5ccc(CN6CCCCC6)o5)ccc34)cc2)nc1 [GW567143],0,6,0,0,7,2,0,27,0,11
Cn1cc(-c2ccc3c(c2)CCN3C(=O)Cc2cc(F)cc(C(F)(F)F)c2)c2c(N)ncnc21 [GSK2635225],18,0,16,15,6,16,0,10,11,35
COC(=O)Nc1nc2ccc(Oc3ccc(NC(=O)Nc4cc(C(F)(F)F)ccc4F)cc3)cc2[nH]1.Cl [GW654607],15,9,10,3,10,0,15,28,91.3,100
COc1cccc(-c2nc(-c3ccccc3)[nH]c2-c2ccncc2)c1 [SB-610250],11,0,0,0,0,70,0,8,34,25
CCOc1nccc(-c2c(-c3ccc(F)cc3)ncn2C2CCNCC2)n1 [SB-249175],19,0,12,16,0,0,16,20,19,32
COc1cccc(C2=C(Nc3cccc(O)c3)C(=O)NC2=O)c1 [SB-390771],7,9,81,15,20,41,43,0,20,1
Cc1ccccc1CC(=O)N1CCc2cc(-c3cn(C)c4ncnc(N)c34)ccc21 [GSK2603346],0,0,0,0,0,0,0,4,0,36
Cl.Cl.NC(CNC(=O)c1cc(Br)c(-c2ccnc3[nH]ccc23)s1)c1ccccc1 (centres unmarked) [GSK1322949],62,98.5,98.4,6,92.5,87,32,22,0,30
O=C(Nc1n[nH]c2nc(-c3ccccc3)ccc12)C1CC1 [SB-708999],0,1,0,0,5,7,0,0,23,32
